# Experimental data from the supplement of paper PMC3334620.
# In all, about 33,000 sequences were measured (“E-score (-0.5 to 0.5)”: median about -0.0034, highest 2% from about 0.25 on). For the sample, the highest values were picked, then their nearest neighbours and some sequences at random.
# Molecular target: T1, Yap3 (UniProt P38749)
# T1 sequence: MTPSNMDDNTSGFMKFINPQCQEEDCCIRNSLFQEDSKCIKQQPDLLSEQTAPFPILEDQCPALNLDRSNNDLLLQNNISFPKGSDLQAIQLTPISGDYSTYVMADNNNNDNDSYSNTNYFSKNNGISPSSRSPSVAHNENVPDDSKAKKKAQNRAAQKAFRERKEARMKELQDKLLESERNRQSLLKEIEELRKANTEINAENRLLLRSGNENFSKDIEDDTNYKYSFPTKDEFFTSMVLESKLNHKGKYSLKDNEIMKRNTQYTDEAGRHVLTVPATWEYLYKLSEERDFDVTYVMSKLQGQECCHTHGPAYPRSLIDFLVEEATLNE
# Assay: PBM E-score (8-mer binding enrichment) (E-score (-0.5 to 0.5)); higher = stronger / more preferred TF binding
# Conditions: protein concentration: 100 nM; construct: GST-full length
# Method: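 Universal 'all 10-mer' protein binding microarrays (Agilent AMADID 015681) probed with GST-tagged S. cerevisiae TFs (full-length or DBD) made by in vitro transcription/translation (PURExpress), about 100-200 nM. Bound TF was detected with fluorescent anti-GST. Each ungapped 8-mer (which stands for itself and its reverse complement) is scored by the PBM enrichment score (E-score), a modified Wilcoxon-Mann-Whitney statistic from -0.5 to +0.5, computed with the Universal PBM Analysis Suite. Scale: above 0.35 generally sequence-specific binding.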
row,Sequence,PBM E-score
1,ATTACTCC,0.143
2,AGTAACCC,-0.00628
3,AATATCTA,0.0725
4,ATCTAGAT,-0.0211
5,GCCAGGCA,-0.12
6,AATATGAA,0.279
7,ACTAAGAT,0.255
8,ATTTATAA,0.273
9,GTTTATTA,0.268
10,CAACGGTG,-0.243
11,ATGTAAGC,0.264
12,CTTCTGAA,0.0313
13,TCATTCGA,0.195
14,AAGGGGCA,-0.105
15,GCGACAAA,0.0655
16,ATTTTTAG,-0.0279
17,ACCAATAC,0.0412
18,ATACTAGC,0.0285
19,AAATAATG,0.24
20,TATTATAA,0.281
21,ATAAATAG,0.195
22,GATAACCA,0.161
23,ACAGAAAA,0.198
24,GGCTTGAC,0.0242
25,CGAGTGTA,-0.0629

row,Sequence,PBM E-score
1,CATAAAAA,0.186
2,GACTGAGC,-0.255
3,TAAATATA,0.297
4,GTCCTAAC,-0.0915
5,ATTTAATG,0.282
6,GGAAATTA,0.332
7,CCGCCAGC,-0.196
8,ACAGCAAG,0.247
9,CATCGCAC,-0.0244
10,CTTTTACC,0.197
11,GAGGACGC,-0.1
12,ACAAACAA,0.173
13,AAAATTAT,0.257
14,ACAAATAG,0.202
15,GGACAGCA,-0.0442
16,AAATTAGT,0.283
17,CATTTCCC,0.293
18,ACATCCAT,0.0624
19,GTATATAA,0.217
20,CGATGGAC,-0.0566
21,ACAAATTG,0.173
22,GAGGGATC,-0.253
23,GTTAGTTA,0.169
24,CAACCGCC,-0.103
25,CCCTGTCC,-0.276

row,Sequence,PBM E-score
1,CTTTTGCA,0.227
2,AGAACTGC,-0.131
3,CCTCAAGG,-0.145
4,ATAAACAC,0.1
5,TAGATGAA,0.082
6,TAATAATA,0.373
7,CATTAATG,0.212
8,ATAATTGA,0.308
9,GATTGGTA,0.305
10,CAGGTGGG,-0.0568
11,AAACGAGT,0.217
12,CTAATCAA,0.219
13,GACGCGCC,-0.119
14,CGATCGAC,0.14
15,GACTGCAA,-0.0662
16,AGCTGGAA,-0.178
17,CCAACAGC,0.0293
18,CCTAATCC,0.0254
19,AATCCCCA,-0.0814
20,AACATACT,0.012
21,ACTACGAA,0.099
22,GTATGAAA,0.29
23,GTACAGGA,0.0424
24,GTTACAAA,0.225
25,AATCGACA,0.258

row,Sequence,PBM E-score
1,TATTACAA,0.209
2,ACAGACAA,0.285
3,ATGGATAG,0.0546
4,CTGCCCTA,-0.132
5,CTTAGTAC,0.0262
6,AACCATAC,0.0832
7,GATTTCCC,0.124
8,AAAGCTGT,0.15
9,CTCGGTAA,0.053
10,ATACCAAC,0.202
11,AATGCAAA,0.262
12,TAAATAGA,-0.0374
13,AAAAGGGG,-0.187
14,CCCGACCG,-0.3
15,GGTAAATA,0.111
16,AAGCCTGG,-0.0378
17,AATAATGT,0.233
18,CCTGGATA,-0.231
19,TATATATA,0.304
20,GAACAAAC,0.227
21,CGTGGTCA,-0.112
22,ACGTATTA,0.282
23,ACGTATTG,0.111
24,CCAAAGAA,0.124
